Experimental findings from PubChem BioAssay AID2535 (National Center for Advancing Translational Sciences (NCATS), 2010) are described below.

Unmarked numbers belong to inactive results. Calls follow the shape of the dose curve; as a rule, active = well fitted curve in the direction sought with a large enough effect; inconclusive = small, poorly fitted or top-dose-only effect, or effect the other way, or another doubt; inactive = no such curve, though single readings can be large or run the other way.

In this test the target is Pyruvate kinase PKLR (Homo sapiens) (UniProt P30613). The test can be described thus: Secondary Concentration-Response Assay for Activators of Human Liver Pyruvate Kinase: for Probe SAR.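 Also: 0% = uninhibited enzyme wells on each plate.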 To be noted: purified hPK-L, ATP production, Kinase-Glo luminescence; series mostly up to 58.3 µM; activity change, positive = activation: at the top concentration. From the text: NIH Chemical Genomics Center [NCGC]
Chain of Pyruvate kinase PKLR (Homo sapiens) (P30613 whole entry, looked up): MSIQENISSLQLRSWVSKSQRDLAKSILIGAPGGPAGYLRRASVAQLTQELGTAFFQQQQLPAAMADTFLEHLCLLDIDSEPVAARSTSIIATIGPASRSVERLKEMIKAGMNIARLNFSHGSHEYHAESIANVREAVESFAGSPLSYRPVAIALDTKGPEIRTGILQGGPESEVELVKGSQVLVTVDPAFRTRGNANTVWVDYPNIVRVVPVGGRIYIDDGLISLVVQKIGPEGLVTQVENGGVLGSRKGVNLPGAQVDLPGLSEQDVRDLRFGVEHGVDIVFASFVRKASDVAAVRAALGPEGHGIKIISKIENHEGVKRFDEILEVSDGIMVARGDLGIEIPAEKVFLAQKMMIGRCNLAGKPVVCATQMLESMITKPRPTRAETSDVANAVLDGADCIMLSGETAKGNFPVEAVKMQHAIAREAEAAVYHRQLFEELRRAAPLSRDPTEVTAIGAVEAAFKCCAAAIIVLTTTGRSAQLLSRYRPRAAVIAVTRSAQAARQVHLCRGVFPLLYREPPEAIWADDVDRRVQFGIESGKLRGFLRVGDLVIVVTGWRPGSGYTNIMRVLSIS
Matthew G. Vander Heiden, M.D., Ph.D. [Harvard Medical School, 77 Avenue Louis Pasteur, Boston, MA 02115]
Human pyruvate kinase liver (hPK-L) enzyme was supplied as a highly purified (>95% pure) preparation from Harvard Medical School and assayed for its ability to generate ATP from ADP using phosphoenolpyruvate (PEP) as a substrate. ATP generation was detected in a coupled reaction by luciferase-mediated luminescence, an ATP-dependent process. Pyruvate kinase substrates, PEP and ADP, were present in the assay at Km and approximately 10-fold below Km respectively. The enzyme was assayed at an intermediate level of activity to screen for both inhibitors and activators.
NCGC Assay Protocol Summary for L-isoform:
Three uL of substrate mix (at r.t.) in assay buffer (50 mM Imidazole pH7.2, 50 mM KCl, 7 mM MgCl2, 0.01% Tween 20, 0.05% BSA) was dispensed into white solid bottom 1,536 well microtiter plates so that the final concentrations of substrates in the assay were 0.1 mM ADP and 0.5 mM PEP. 23 nL of compound were delivered by a pin tool and 1 uL of enzyme mix (final concentration of 0.1 nM) in assay buffer (4 degree Celsius) was added. Plates were incubated at room temperature for 1 hour. Two uL of detection mix (Kinase-Glo, Promega; at 4 degree Celsius protected from light) was added and luminescence read by a ViewLux (Perkin Elmer) at 1 second exposure/plate. Data were normalized to the uninhibited (row 31). Additionally, a no enzyme and 5-fold enzyme control was dispensed in row 32, split equally between the two conditions.
(In general: In Kinase-Glo more light means more ATP remaining.)
As to `Cc1ccc(C)c(OC2=NS(=O)(=O)c3ccccc32)c1`, the “activity change, positive = activation” value is -1.9%.
Take `COc1cccc(Cn2ncc3c4sc(S(C)=O)cc4n(C)c3c2=O)c1` (stereo not given): the “activity change, positive = activation” value was 5.38%.
Take `Cc1cc(N2C(=O)c3ccccc3C2=O)no1`: the “activity change, positive = activation” value is -9.96%.
Regarding `O=C1c2ccccc2C(=O)N1c1ccc(Cl)cc1`, the “activity change, positive = activation” value was 2.91%.
As for `Fc1ccccc1-c1ccc(-c2nc3ccc(Cl)cn3c2Nc2ccc(Cl)cc2)o1`, the figure is -46.2%; as for `Cc1ccc(NS(=O)(=O)c2ccc3[nH]c(=O)[nH]c3c2)cc1C`, 12.4%.
Regarding `Cc1cc(N2C(=O)c3ccccc3C2=O)n[nH]1`, the “activity change, positive = activation” value was -12.2%.
As to `Cc1ccc(-c2nc3cccc(C)n3c2Nc2ccc(F)cc2)o1`, the “activity change, positive = activation” value was 4.76%.
In the case of `O=C1CCc2cc(S(=O)(=O)Nc3ccncc3)ccc2N1`, the “activity change, positive = activation” value was 0.409%.
As to `O=C1CCc2cc(S(=O)(=O)Nc3ccccn3)ccc2N1`, the “activity change, positive = activation” value was 3.25%.
For the molecule `O=C1CCc2cc([S+](=O)([O-])Nc3ccc(N[S+](=O)([O-])c4ccc5c(c4)CCC(=O)N5)cc3)ccc2N1`, the “activity change, positive = activation” value is 6.99%.
With `O=C1c2ccccc2C(=O)N1c1cccc(O)c1`, the “activity change, positive = activation” value was -8.54%.
Regarding `Cc1c(Cl)cccc1NS(=O)(=O)c1cc2c(cc1F)NC(=O)CC2`, the “activity change, positive = activation” value is 0.535%.
On to `O=C1c2ccccc2C(=O)N1c1ccccn1`, for which the “activity change, positive = activation” value was 2.49%.
On to `CNc1cccc(S(=O)(=O)N2CCN(S(=O)(=O)c3ccc4c(c3)OCCO4)CC2)c1`, for which the “activity change, positive = activation” value is 17.7%.
Take `Cc1ccc2nc(-c3ccc(C)o3)c(Nc3ccc(F)cc3)n2c1`: the “activity change, positive = activation” value was -1.65%.
With `CNc1cc2c(cc1S(=O)(=O)Nc1ccc(C)c(C)c1)CCC(=O)N2`, the “activity change, positive = activation” value is -8.71%.
Turning to `O=C1c2ccccc2C(=O)N1c1cccc(=O)[nH]1`, the “activity change, positive = activation” value is 0.586%.
Take `O=C1CCc2cc(S(=O)(=O)Nc3ccccc3-c3ccccc3)ccc2N1`: the “activity change, positive = activation” value is 2.85%.
As for `Cc1ccc(NS(=O)(=O)c2cccc(F)c2)cc1C`, the figure is 8.43%.
With `O=C1c2ccccc2C(=O)N1c1cccnc1`, the “activity change, positive = activation” value was -2.26%.
Take `Cc1ccc(NS(=O)(=O)c2cc3c(cc2Cl)CCC(=O)N3)cc1C`: the “activity change, positive = activation” value is 5.22%.
In the case of `COc1cccc(NS(=O)(=O)c2ccc3c(c2)CCC(=O)N3)c1`, the “activity change, positive = activation” value is 8.7%.
As for `O=C1CCc2cc(S(=O)(=O)Nc3ccc4c(c3)OCCO4)ccc2N1`, the figure is 8.86%; as for `Cc1ccc(NS(=O)(=O)c2ccc3c(c2)NC(=O)CO3)cc1C`, 15.7%.
For `COc1ccc(S(=O)(=O)Nc2ccc(C)c(C)c2)cc1`, the “activity change, positive = activation” value was 9.75%.
Turning to `Cc1ccc(OC2=NS(=O)(=O)c3ccccc32)cc1`, the “activity change, positive = activation” value is 3.19%.
On to `O=C1c2ccccc2C(=O)N1C1CCCCC1`, for which the “activity change, positive = activation” value is 2.06%.
Regarding `N#Cc1ccc(NS(=O)(=O)c2ccc3c(c2)CCC(=O)N3)cc1`, the “activity change, positive = activation” value is 3.86%.
Take `COc1cccc(N2C(=O)c3ccccc3C2=O)c1`: the “activity change, positive = activation” value is -0.213%.
For `O=C1CCc2cc(S(=O)(=O)Nc3ccc4c(c3)CCC4)ccc2N1`, the “activity change, positive = activation” value was 17.1%.
With `O=C1c2ccccc2C(=O)N1c1ccc(O)cc1`, the “activity change, positive = activation” value is 3.99%.
As for `Cc1ccc(Nc2c(-c3ccc(C)o3)nc3cccc(C)n23)cc1`, the figure is 4.33%.
As for `O=C1c2ccccc2C(=O)N1c1cccc2ccncc12`, the figure is 2.75%; as for `CC(=O)Nc1cccc(S(=O)(=O)Nc2ccc(C)c(C)c2)c1`, 6.7%.
On to `Cc1ccc(NS(=O)(=O)c2ccc3c(c2)n(C)c(=O)n3C)cc1C`, for which the “activity change, positive = activation” value is 7.5%.
For the molecule `Cc1ccc(NS(=O)(=O)c2cc3c(cc2/C=C/c2ccccc2)NC(=O)CO3)cc1C`, the “activity change, positive = activation” value was -0.901%.
With `Cc1ccc(NS(=O)(=O)c2cc3c(cc2C)NC(=O)CO3)cc1C`, the “activity change, positive = activation” value was 14%.
Take `Cc1ccc(NC(=O)c2ccc3c(c2)CCC(=O)N3)cc1C`: the “activity change, positive = activation” value is 3.59%.
For `Cc1ccc(NS(=O)(=O)c2cc3c(cc2N2CCC2)NC(=O)CC3)cc1C`, the “activity change, positive = activation” value is -7.16%.
